Compound activity: PubChem BioAssay, several laboratories
An excerpt weighted towards active compounds, which were near 1.9% of everything screened.
eIF4H FP inh – inhibitors of RNA binding by human eIF4H. Q15056. inhibition, % at 35 µM. AID 2012. eIF4H fluorescence polarization binding assay. actives 0.94% (n = 290,000);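 note: calls also rest on retests at 20 µM and on dose response follow-up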
MLLE-PAM2 inh – inhibitors of microRNA-mediated deadenylation, human PABP1 MLLE binding; inhibition, % at 20 µM; AID 588489; GST-MLLE / FITC-PAM2 fluorescence polarization; actives 0.36% (n = 360,000); in the data active = inhibition above about 35%, passing the limit was not always enough
14-3-3 Bad PPI – disrupts binding of bovine 14-3-3 zeta to phospho-Bad peptide; TR-FRET 14-3-3zeta/Dy647-pBad peptide displacement, 1 h; inhibition, % at 21.7 µM; actives 0.71% (n = 220,000); AID 781;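 active = inhibition above about 70%, limit read from the data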
PABP FP inh – blocks human PABP binding to poly(A) RNA; P11940; fluorescence polarization; calls only at 35 µM; actives 1% (n = 290,000);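 note: calls also rest on retests at 20 µM and on dose response follow-up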
eIF4E 4G PPI – blocks eIF4E binding to eIF4G. P63073+Q04637. TR-FRET eIF4E-eIF4GI(517-606) binding, 2 h. inhibition, % at 21.7 µM. actives 0.37% (n = 220,000);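 active = inhibition above about 30%, limit read from the data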
A number is an active result; 0 = inactive; ? = inconclusive; - = not tested or not shown; + = active, no number; ! = not active in a repeat; [ ] = dose if it differs, or a comment. Unless noted, the rule behind the calls is not given here.

SMILES	eIF4H FP inh	MLLE-PAM2 inh	14-3-3 Bad PPI	PABP FP inh	eIF4E 4G PPI
CCCn1c(CCNC(=O)c2cccs2)nc2ccccc21	0	0	0	0	0
c1coc(-c2ccnc3ncnn23)c1	0	0	0	0	0
O=C(c1cn(-c2ccccc2)nc1-c1cccnc1)N1CCCC(C(F)(F)F)C1 (centres undefined)	-	0	-	-	-
COc1ccccc1N1CCN(CC(=O)N(CC(C)C)c2c(N)n(CC(C)C)c(=O)[nH]c2=O)CC1	0	0	0	0	0
Cn1cccc1/C=C1\SC(=S)N(NC(=O)c2ccccc2)C1=O	?	0	0	0	0
CCOC(=O)c1ccc2nc(C(F)(F)F)[nH]c(=O)c2c1	0	0	77	0	0
Cc1cccn2c(=O)c3cc(C(=O)N(C)C)n(C)c3nc12	?	53	-	?	-
S=c1[nH]nc(-c2cccc(Cl)c2)n1/N=C/c1ccco1	0	-	0	0	0
CC(C)(C)Cc1c(-c2ccc(Br)cc2)nc2ccc(Cl)cn12	-	0	-	-	-
Cc1ccc(Cl)cc1NC(=S)N(CCCN1CCOCC1)Cc1ccco1	0	0	0	0	0
CCc1ccc(O)c(N=Cc2ccccc2O)c1	0	0	0	0	0
CCOC(=O)CSC1=C(C#N)C(=O)NC(c2ccc(OC)cc2)S1 (centres undefined)	0	0	0	0	0
CC(C)CC(NC(=O)C(COCc1ccccc1)NC(=O)OC(C)(C)C)C(=O)NN (centres undefined)	+	0	0	0	0
Cc1ccc(OCC(=O)c2c(O)c3ccccc3oc2=O)cc1C	0	0	74	0	0
CCOC(=O)C1=C(O)/C(=C/c2ccc(CNC(=O)C(=O)Nc3ccc(C)cc3)o2)N=C1C	103	0	0	0	0
O=C(COC(=O)CCC1CCCC1)Nc1ccc(F)cc1	-	0	-	-	-
Cc1ccc(OCC(=O)O/N=C(\N)Cc2ccc([N+](=O)[O-])cc2)cc1C	0	0	0	0	40
Cc1nnc(NC(=O)CSc2ccc(-c3ccccn3)nn2)s1	0	-	0	0	0
Cc1ccc(C)c(CC(=O)N2CCCCC2c2cc(C(=O)Nc3cccc(C#N)c3)no2)c1 (centres undefined)	-	0	-	-	-
Cc1sc2nc(COC(=O)c3ccc(N4CCCC4)c([N+](=O)[O-])c3)[nH]c(=O)c2c1C	?	0	0	+	0
CCOc1ccc(S(=O)(=O)N2CCCC(C(=O)N3CCOCC3)C2)cc1C (centres undefined)	0	0	-	0	-
COc1ccc2cc(C(c3nnnn3C3CCCC3)N3CCc4ccccc4C3)c(=O)[nH]c2c1 (centres undefined)	0	40.8	0	0	0
CCOC(=O)c1sc2nc3c(SCCC(=O)O)cc(C(=O)c4cc(OC)ccc4O)cn3c(=O)c2c1C	0	0	0	0	57
Cc1cc(=O)[nH]c(SCC(=O)Nc2ccc(S(N)(=O)=O)cc2)n1	63	0	0	+	0
CCN(CC)CCn1c2ccccc2c2nc(C)sc21	0	0	82.0	0	0
SMILES	eIF4H FP inh	MLLE-PAM2 inh	14-3-3 Bad PPI	PABP FP inh	eIF4E 4G PPI
Cc1occc1-c1nnc(SCC(=O)NC2CCCCC2C)o1 (centres undefined)	-	0	-	-	-
O=C(NCc1ccccc1)c1ccc2nc(-c3ccco3)c(-c3ccco3)nc2c1	107.6	0	0	+	0
CCOC(=O)c1ccc(NC2c3ncccc3C(=O)N2Cc2ccc(F)cc2)cc1 (centres undefined)	0	0	86	0	0
CCc1ccccc1NC(=O)CNC(=O)CSC(=S)N1CCCC1	-	0	-	-	-
Cc1ccc(N=Cc2nc(-c3ccc(C)cc3)oc2O)cc1	0	0	0	0	66
COc1cccc(/C=C2\SC(=O)N(CC(=O)NC3C=CS(=O)(=O)C3)C2=O)c1 (centres undefined)	0	41.5	-	0	-
COCCNC(=O)c1onc(CSc2ccccc2C)c1C(=O)O	0	0	0	0	0
Oc1c(Br)cc(Br)cc1/C=N/Nc1ccc(Cl)nn1	0	0	-	0	-
C=CCNC(=O)C1CC1(c1ccccc1)c1ccccc1 (centres undefined)	0	0	0	0	0
CC(=O)c1sc(Nc2nc3cc4c(cc3s2)OCO4)nc1C	0	0	88	0	0
Cc1cccc(C(=O)N/N=C/c2cc(Br)c(Br)o2)c1	0	0	0	0	0
O=C(/C=C/c1ccccc1)NCc1ccco1	0	0	0	0	0
O=C(O)c1ccc(-n2cccc2/C=N\NC(=O)c2cc3cc(Br)ccc3o2)cc1	86	0	80	+	0
C=C1[C@H]2O[C@H]2[C@@H](OC(C)=O)[C@@]2(C)[C@@H](OC(C)=O)C[C@@H](OC(C)=O)[C@@](C)(O)[C@@H]2[C@@H](OC(C)=O)[C@@]2(O)[C@@H](C)C(=O)O[C@H]2[C@H]1Cl	-	0	-	-	-
CCCN(CCO)Cc1ccc(Cl)c(Cl)c1	0	0	0	0	0
O=C(Nc1ccc(-n2nncc2-c2ccco2)cc1)c1cc2ccccc2oc1=O	61	0	79[fluorescence artefact?]	0	0
CCOC(=O)CSC1=C(C#N)C(=O)NC(c2ccc(OC)c(OC)c2)S1 (centres undefined)	0	48	0	0	0
CCCCC(=O)N(c1ccc(C)c(C)c1)C1C=CS(=O)(=O)C1 (centres undefined)	0	0	92.5	0	0
CCc1ccc(N(C(=O)c2csnn2)C(C(=O)NCc2ccccc2)c2ccco2)cc1 (centres undefined)	0	0	95[fluorescence artefact?]	0	0
O=C(Nc1cccc(C(=O)O)c1)/C(=C\c1cccc([N+](=O)[O-])c1)NC(=O)c1ccc(Br)cc1	-	0	-	-	-
COc1ccc(O)c(CN2CCN(C/C=C/c3ccccc3)CC2)c1	0	0	74	0	0
COCCOC(=O)C1=C(C)NC(=O)NC1c1c(Cl)nc2ccccn2c1=O (centres undefined)	0	41	0	0	0
CCOC(=O)c1[nH]c2ccccc2c1NC(=S)Nc1cccc(C)c1C	0	41	0	0	0
CCC12CCCN3CCC4(C(=C(C(=O)OC)C1)Nc1ccccc14)C32 (centres undefined)	0	0	0	+	0
COC(=O)C1=NN(C(=O)c2cccc(Br)c2)C(O)(c2ccc(Cl)cc2)C1 (centres undefined)	58	0	0	0	0
SMILES	eIF4H FP inh	MLLE-PAM2 inh	14-3-3 Bad PPI	PABP FP inh	eIF4E 4G PPI
CNc1ccc(Br)cc(C(=O)/C=C/c2cccc(OC)c2OC)c1=O	0	0	0	0	0
CCCCc1c(C)nc2ccc(C)cc2c1SCCC(=O)O	0	0	0	0	0
O=C(Nc1ccnc(-c2cccnc2)n1)c1cccc(Cl)c1Cl	0	0	0	0	0
O=C(O)Cc1c[nH]c2ccccc12	-	0	-	-	-
O=C(CN1C(=O)/C(=C2\SC(=S)N(C3CCS(=O)(=O)C3)C2=O)c2ccccc21)Nc1ccccc1 (centres undefined)	0	0	81.3[fluorescence artefact?]	0	0
CCCCC(CC)CNC(=O)C(Cc1ccccc1)NS(=O)(=O)c1ccc2c(c1)CCC(=O)N2 (centres undefined)	0	0	0	0	0
CCc1nn(C(C)C(=O)NCCc2ccc(OC)c(OC)c2)c(=O)c2cc3occc3n12 (centres undefined)	0	0	89	0	0
Cc1ccc(Cl)cc1N1C(=O)CC(Sc2ncccn2)C1=O (centres undefined)	0	41.9	-	0	-
CC(C)c1ccc(C(=O)NNC(=O)C2C3CCC(C3)C2C(=O)O)cc1 (centres undefined)	0	-	-	0	-
COc1cccc(CN(C)C(=O)c2ccc3nccnc3c2)c1	87.8	0	0	+	0
COc1ccc(OC)c(NC2c3ncccc3C(=O)N2Cc2ccco2)c1 (centres undefined)	0	0	0	0	0
O=C(Cn1cnc2ccccc21)NCc1ccccc1	0	0	0	0	0
C/C(=N\NC(=O)c1cc(O)ccc1O)c1cccc(NC(=O)c2cccc(Cl)c2)c1	85.0	0	-	+	-
